Inconclusive results are not listed. Calls of active or inactive are those of the source. Calls follow the shape of the dose curve; as a rule, active = well fitted cell-killing curve with a large enough effect; inconclusive = small, poorly fitted or top-dose-only effect; inactive = no such curve, though single readings can be large or run the other way.
Experiment: qHTS of pediatric cancer cell lines to identify multiple opportunities for drug repurposing: Primary screen for SK-N-MC cells (AID 1347093)
Conditions: SK-N-MC viability, CellTiter-Glo luminescence, 48 h; series mostly up to 46 µM
Procedure, shortened: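 Metabolically active cells were quantified by ATP-dependent luminescence (CellTiter-Glo, 15 min at room temperature) following 48 h treatment. Cells had been plated at 500-1,000 per well and settled for 5 h beforehand.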
Potency is read from the fitted curve at half-maximal effect.

SMILES	Potency
COc1cc2c(cc1O)CCC1C2CC[C@@]2(C)C1CC[C@@H]2O (some centres not stated)	6620 nM (active)
C=Cc1c(C)c2cc3nc(cc4[nH]c(cc5nc(cc1[nH]2)C(C)=C5CCC(=O)O)c(CCC(=O)OC)c4C)[C@@]1(C)C3=CC=C(C(=O)OC)[C@H]1C(=O)OC	59 nM (active)
CCc1ccc(C(=O)Nc2cc(CN3CCN(C)CC3)cc(C(F)(F)F)c2)cc1C#Cc1cnc2ccnn2c1	1870 nM (active)
CC(=O)N[C@@H]1[C@H](O[C@@H]2c3ccc(c(Cl)c3)Oc3cc4cc(c3O[C@H]3O[C@H](CO)[C@@H](O)[C@H](O)[C@H]3NC(=O)CCCCCCCC(C)C)Oc3ccc(cc3Cl)C[C@H]3NC(=O)[C@H](N)c5ccc(O)c(c5)Oc5cc(O)cc(c5)[C@H](NC3=O)C(=O)N[C@H]4C(=O)N[C@H]3C(=O)N[C@@H]2C(=O)N[C@@H](C(=O)O)c2cc(O)cc(O[C@H]4O[C@H](CO)[C@@H](O)[C@H](O)[C@H]4O)c2-c2cc3ccc2O)O[C@H](CO)[C@@H](O)[C@@H]1O	inactive
Cc1[nH]c(C=C2C(=O)Nc3ccccc32)c(C)c1CCC(=O)O	590 nM (active)
COc1cc2ncnc(Nc3cccc(Br)c3)c2cc1OC	11.8 nM (active)
N[C@H]1CN(c2c(F)cc3c(=O)c(C(=O)O)cn(C4C[C@@H]4F)c3c2Cl)CC12CC2 (some centres not stated)	inactive
CC(C)Oc1ccc(C(=O)N[C@H](CNC(=O)CN(C)C)Cc2ccc(-c3cn4cccc([C@H](C)O)c4n3)cc2)cc1Cl	148 nM (active)
Nc1nc(N)c2nc(-c3cccc(O)c3)c(-c3cccc(O)c3)nc2n1	1480 nM (active)
COc1cc(OC)cc(-c2ccc3ncc4ccc(=O)n(-c5ccc(N6CCNCC6)c(C(F)(F)F)c5)c4c3c2)c1	1320 nM (active)
CN(N=O)C(=O)N[C@H]1C(O)OC(CO)[C@@H](O)[C@H]1O (some centres not stated)	inactive
COc1cc(N2CCC(C(N)=O)CC2)ccc1Nc1nc(N)c(Cl)c(Nc2ccccc2S(=O)(=O)C(C)C)n1	132 nM (active)
C[C@H](CCC(=O)O)[C@H]1CCC2C3C[C@H](O)[C@@H]4C[C@H](O)CC[C@]4(C)C3CC[C@@]21C (some centres not stated)	inactive
CC(C)[C@H](CO)Nc1nc(Nc2cccc(Cl)c2)c2ncn(C(C)C)c2n1	1320 nM (active)
CC(C)NC[C@@H](C(=O)N1CCN(c2ncnc3c2[C@H](C)C[C@H]3O)CC1)c1ccc(Cl)cc1	132 nM (active)
COC(=O)C=CC(=O)OC	3.7 nM (active)

SMILES	Potency
COc1ccc(C(C)=O)c(O)c1	37.2 nM (active)
O=C1NC(O)CCN1[C@@H]1O[C@H](CO)[C@H](O)[C@H]1O (some centres not stated)	inactive
NC(=NCCCCCCN=C(N)N=C(N)Nc1ccc(Cl)cc1)N=C(N)Nc1ccc(Cl)cc1	2090 nM (active)
CCN(CC)Cc1ccc2cc(COC(=O)Nc3ccc(C(=O)NO)cc3)ccc2c1	833 nM (active)
COc1ccc(S(=O)(=O)Nc2cccnc2Nc2ccc(O)cc2)cc1	296 nM (active)
CNC(=O)c1cccc(-c2ccc3c(N4CCOC[C@H]4C)nc(N4CCOC[C@H]4C)nc3n2)c1	14.8 nM (active)
NC1=N[C@H]2[C@H](CS[C@H]2CCCCC(=O)O)N1	inactive
C=CCNc1c(O)cc2c(O)c1C[C@@H](C)C[C@H](OC)[C@@H](O)[C@@H](C)C=C(C)[C@H](OC(N)=O)[C@@H](OC)C=CC=C(C)C(=O)N2	1180 nM (active)
Cn1cnc(=N)c2[nH]cnc21	83.3 nM (active)
O=C(NC1CC1)c1cccc(-c2ccc3c(NC(=O)C4CC4)n[nH]c3c2)c1	372 nM (active)
CN[C@@H]1C[C@H]2O[C@@](C)([C@H]1OC)n1c3ccccc3c3c4c(c5c6ccccc6n2c5c31)C(=O)N[C@H]4O	37.2 nM (active)
CN(CC(=O)N(Cc1ccc(C2CCCCC2)cc1)c1ccc(C(=O)O)c(O)c1)S(=O)(=O)c1c(F)c(F)c(F)c(F)c1F	1480 nM (active)
COc1cc2c(Nc3ccc(Cl)c(Cl)c3F)ncnc2cc1OCC1C[C@@H]2CN(C)C[C@H]2C1	2960 nM (active)
Oc1ccc([C@@H]2Oc3ccc(O)cc3[C@@H]3CCC[C@@H]32)cc1	4180 nM (active)
FC(F)c1nc2ccccc2n1-c1nc(N2CCOCC2)nc(N2CCOCC2)n1	59 nM (active)
C=C1C(=CC=C2CCC[C@]3(C)[C@@H]([C@H](C)CCCC(C)(C)O)CC[C@@H]23)C[C@@H](O)C[C@@H]1O	1480 nM (active)

— PubChem BioAssay (NCATS)
